# Some of the results follow. The true hit rate is not given.
# B1: HC704 (peptide)
# chain: CATRTIASPKAGNASASA
# B2: HC1170 (peptide)
# chain: CAWRVDGIMHAGNASASA
# B3: FS-1627 (peptide)
# chain: CAELGDDGRTAGNASASA
# B4: FS-252 (peptide)
# chain: CAILSRAKRPAGNASASA
# B5: HC1323 (peptide)
# chain: CAPPPRKKRTAGNASASA
# B6: FS-669 (peptide)
# chain: CAIRSGKKRTAGNASASA
# B7: FS-479 (peptide)
# chain: CAQLLRKKRPAGNASASA
# B8: HC1319 (peptide)
# chain: CAPPPKSPPVAGNASASA
# B9: FS-991 (peptide)
# chain: CAELLRKKRTAGNASASA
# B10: HC693 (peptide)
# chain: CAAAQTFLATAGNASASA
# B11: HC2480 (peptide)
# chain: CACTPCSAHLAGNASASA
# B12: HC469 (peptide)
# chain: CAHYPCTINYAGNASASA
# B13: HC1736 (peptide)
# chain: CAMEECSGHLAGNASASA
# B14: HC2008 (peptide)
# chain: CAVWCCSMSYAGNASASA
# B15: FS-1415 (peptide)
# chain: CASPQRRRRQAGNASASA
# B16: FS-1012 (peptide)
# chain: CAIGGRFDRQAGNASASA
# B17: FS-1623 (peptide)
# chain: CACLRRRRRQAGNASASA
# B18: FS-801 (peptide)
# chain: CAIFRRRPRQAGNASASA
# B19: FS-787 (peptide)
# chain: CAGREERRRQAGNASASA
# B20: FS-234 (peptide)
# chain: CAEQRRRRRQAGNASASA
# B21: FS-181 (peptide)
# chain: CANMWRCPRQAGNASASA
# B22: FS-1860 (peptide)
# chain: CARLRKCVEQAGNASASA
# B23: HC2552 (peptide)
# chain: CASTPCSAELAGNASASA
# B24: HC2276 (peptide)
# chain: CAGLEVVTSTAGNASASA
# B25: HC823 (peptide)
# chain: CASILGIGTVAGNASASA
# B26: HC676 (peptide)
# chain: CAAYAQQTRGAGNASASA
# B27: HC756 (peptide)
# chain: CAKAVDFIPVAGNASASA
# B28: FS-570 (peptide)
# chain: CATPQRLRRQAGNASASA
# B29: HC933 (peptide)
# chain: CATPGLPVCQAGNASASA
# B30: HC2247 (peptide)
# chain: CAEVVTSTWFAGNASASA
# B31: FS-1121 (peptide)
# chain: CAETRRERRRAGNASASA
# B32: FS-800 (peptide)
# chain: CAIFLRLKRRAGNASASA
# B33: FS-1155 (peptide)
# chain: CAREQRERRRAGNASASA
# B34: FS-1304 (peptide)
# chain: CAAMRRLKRRAGNASASA
# B35: FS-361 (peptide)
# chain: CALRRRLKRRAGNASASA
# B36: FS-1701 (peptide)
# chain: CARFLRHTGRAGNASASA
# B37: HC2117 (peptide)
# chain: CASDVVCCSMAGNASASA
# B38: HC2 (peptide)
# chain: CAMEEGSQHLAGNASASA
# B39: HC1211 (peptide)
# chain: CAYVTGMTTDAGNASASA
# B40: HC900 (peptide)
# chain: CAQDAVSRTQAGNASASA
# B41: HC2271 (peptide)
# chain: CADLEVVTSTAGNASASA
# B42: HC228 (peptide)
# chain: CAGYIPLVGAAGNASASA
# Biological target: furin, P09958
# Sequence (P09958 whole entry): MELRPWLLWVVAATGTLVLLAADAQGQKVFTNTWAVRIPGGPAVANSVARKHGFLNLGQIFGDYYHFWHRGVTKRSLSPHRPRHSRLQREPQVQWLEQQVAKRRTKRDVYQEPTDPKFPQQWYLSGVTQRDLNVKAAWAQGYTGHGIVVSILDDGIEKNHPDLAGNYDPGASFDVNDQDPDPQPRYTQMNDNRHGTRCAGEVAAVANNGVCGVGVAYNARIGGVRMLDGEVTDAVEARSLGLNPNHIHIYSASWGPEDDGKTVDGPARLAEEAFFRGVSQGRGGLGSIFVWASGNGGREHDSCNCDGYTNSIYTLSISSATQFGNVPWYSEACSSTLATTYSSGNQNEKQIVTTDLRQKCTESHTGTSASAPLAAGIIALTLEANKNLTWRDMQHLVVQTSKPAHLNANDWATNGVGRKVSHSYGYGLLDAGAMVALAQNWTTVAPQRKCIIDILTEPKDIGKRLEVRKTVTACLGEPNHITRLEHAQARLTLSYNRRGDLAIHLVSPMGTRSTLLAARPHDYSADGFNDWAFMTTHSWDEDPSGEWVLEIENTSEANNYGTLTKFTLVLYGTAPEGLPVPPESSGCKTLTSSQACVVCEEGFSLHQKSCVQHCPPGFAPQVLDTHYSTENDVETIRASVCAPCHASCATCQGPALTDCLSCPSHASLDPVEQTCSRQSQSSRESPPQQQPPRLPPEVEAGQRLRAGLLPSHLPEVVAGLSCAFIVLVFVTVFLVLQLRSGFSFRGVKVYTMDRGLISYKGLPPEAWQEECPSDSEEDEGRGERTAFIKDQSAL
# Experiment: furin cleavage Z-score vs untreated control; higher = more cleavage, active = 3.5 or more, inactive = 1 or less, 8 variable residues between constant flanks
# Procedure, shortened: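 In 50 mM HEPES pH 7.5 with CaCl2 and NaCl, purified furin was incubated with bead-anchored 8-mer peptide–cDNA fusions at 1:10 enzyme:substrate in 0.01 ml. Incubation times were 7.5, 15 and 30 min. DNA set free by cleavage was adapter-tagged by PCR and sequenced, with read counts taken as abundance. Log counts relative to furin-free reactions, after lowess adjustment and median absolute deviation scaling, form the cleavage Z-score.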
Sequence,furin cleavage Z-score (7.5 min),furin cleavage Z-score (15 min),furin cleavage Z-score (30 min)
B1,1.03,0.625 (inactive),-0.793 (inactive)
B2,1.37,0.67 (inactive),0.743 (inactive)
B3,-0.885 (inactive),-0.821 (inactive),-0.581 (inactive)
B4,0.222 (inactive),-1.38 (inactive),0.306 (inactive)
B5,12.7 (active),14.5 (active),10.1 (active)
B6,-1.71 (inactive),-0.504 (inactive),-0.845 (inactive)
B7,2.18,1.54,4.39 (active)
B8,-0.03 (inactive),-0.325 (inactive),0.671 (inactive)
B9,5.51 (active),6.85 (active),6.38 (active)
B10,-1.34 (inactive),-1.47 (inactive),-1.85 (inactive)
B11,2.02,1.15,0.414 (inactive)
B12,-0.918 (inactive),-0.579 (inactive),0.122 (inactive)
B13,-0.517 (inactive),-0.79 (inactive),1.12
B14,1.84,-0.334 (inactive),1.13
B15,7.36 (active),8.25 (active),6.4 (active)
B16,-1.34 (inactive),2.43,1.03
B17,8.28 (active),7.74 (active),5.47 (active)
B18,5.14 (active),4.22 (active),2.76
B19,-0.438 (inactive),-0.529 (inactive),0.464 (inactive)
B20,8.68 (active),6.63 (active),6.29 (active)
B21,1.61,-1.4 (inactive),-1.2 (inactive)

Sequence,furin cleavage Z-score (7.5 min),furin cleavage Z-score (15 min),furin cleavage Z-score (30 min)
B22,-0.549 (inactive),0.53 (inactive),1.14
B23,-0.156 (inactive),0.767 (inactive),0.789 (inactive)
B24,1.36,-0.694 (inactive),-0.958 (inactive)
B25,-0.809 (inactive),0.141 (inactive),-0.562 (inactive)
B26,0.0125 (inactive),0.047 (inactive),1.9
B27,-0.823 (inactive),-0.464 (inactive),-0.656 (inactive)
B28,7.8 (active),8.92 (active),4.33 (active)
B29,0.0348 (inactive),-0.269 (inactive),0.151 (inactive)
B30,-0.0997 (inactive),1.76,0.942 (inactive)
B31,3.87 (active),4.13 (active),4.7 (active)
B32,3.63 (active),3.18,3.43
B33,0.997 (inactive),2.01,2.01
B34,8.73 (active),7.83 (active),8.17 (active)
B35,7.56 (active),7.31 (active),5.73 (active)
B36,2.28,1.08,0.702 (inactive)
B37,1.61,-1.16 (inactive),0.074 (inactive)
B38,-0.0457 (inactive),-0.462 (inactive),1.87
B39,-0.923 (inactive),-0.868 (inactive),-1.18 (inactive)
B40,-0.887 (inactive),-1.13 (inactive),-1.41 (inactive)
B41,-1.06 (inactive),0.142 (inactive),-0.409 (inactive)
B42,-0.438 (inactive),-0.464 (inactive),-0.124 (inactive)
